Assay results as given in PubChem BioAssay AID449764 (Southern Research Specialized Biocontainment Screening …, 2010).
Out of some 2,300 compounds screened, about 1,700 (74%) were called active. So high a share suggests a set chosen from earlier hits. This is one part of the list. Entries with a potency or affinity are not part of this list. Values without a mark were called inactive. No rule for the calls is given here.

experiment: Mycobacterium tuberculosis H37Rv growth inhibition, no glycerol, confirmatory dose response (AID 449764); details: series mostly up to 100 µM; inhibition: at the top concentration;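 also: growth read after 7 days of incubation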

Row | Compound | inhibition
1 | CCc1cc(C(=O)Nc2ccc(C)cc2Br)cs1 | 8.99%
2 | CC(=O)CCSc1ncnc2sc(-c3ccccc3)cc12 | -1.41%
3 | O=C(CCSc1ccc(Cl)cc1)NC12CC3CC(CC(C3)C1)C2 | -2.68%
4 | Nc1cc(=O)[nH]c(SCc2csc(-c3ccccc3)n2)n1 | -1.35%
5 | CSc1ccccc1C(=O)NC1CCSc2ccccc21 (stereo not given) | 20.9%
6 | Cc1cccc(COc2ccccc2/C=N/Nc2ccc([N+](=O)[O-])cc2)c1 | 5.72%
7 | CCCn1c(O)c(N=NC(=O)c2ccco2)c2ccccc21 | 4.39%
8 | CCn1nc(C)c(C(=O)Nc2cc(Oc3cc(C)cc(C)c3)cc([N+](=O)[O-])c2)c1C | -9.17%
9 | Cc1c(Cl)c([N+](=O)[O-])nn1Cc1ccc(C(=O)N/N=C\c2cccc(Br)c2)o1 | 27.6%
10 | CN1C(=O)CC(c2ccccc2)C1=O (stereo not given) | -0.42%
11 | COc1ccc(OC)c(C(=O)NC(CC(N)=O)c2ccc(NCc3ccc(F)c(F)c3)c([N+](=O)[O-])c2)c1 (stereo not given) | -5.11%
12 | Nc1ccc2oc(-c3cccs3)nc2c1 | -1.81%
13 | Fc1cccc2sc(Nc3nc4cc5c(cc4s3)OCO5)nc12 | 5.75%
14 | CC1=CC(=O)NP(=O)(Oc2ccc3ccccc3c2)N1 (stereo not given) | -1.64%
15 | O=C(OCCN1C(=O)c2ccccc2C1=O)c1cc2ccccc2o1 | -0.54%
16 | C=CCc1cccc(CNc2cnc3ccccc3c2)c1O | 2.59%
17 | CNc1cccccc1=S | -4.44%
18 | COc1cc2cnc(-c3ccccc3)c(-c3ccc(C(F)(F)F)cc3)c2cc1OC | -0.08%
19 | CCCCc1cc(=O)oc2cc(O)ccc12 | 11.3%
20 | Cc1n[nH]c(=S)n1/N=C/c1cccc(OCc2ccccc2)c1 | 7.56%
21 | COC(=O)c1cccc(C#CC(NP(=O)(c2ccccc2)c2ccccc2)c2ccccc2)c1 (stereo not given) | 0.43%
22 | COc1ccc(NC(=O)CN(C)C(=O)c2n[nH]c3ccccc23)cc1 | -4.02%

Row | Compound | inhibition
23 | CCOC(=O)c1cc(-c2cccc([N+](=O)[O-])c2)on1 | -2.44%
24 | O=C(C1CCC1)N1CCN(S(=O)(=O)c2ccc(Br)cc2Cl)CC1 | 5.08%
25 | CCCNC(=O)NC(=O)COc1ccc2oc3ccccc3c2c1 | 6.46%
26 | COc1ccc(N=Cc2ccc(CNS(=O)(=O)c3ccc(Cl)cc3)o2)cc1 | -4.59%
27 | CCOC(=O)c1ccc(NC(=S)Nc2ccc3[nH]c(=O)[nH]c3c2)cc1 | 29.6%
28 | CCCN(C(=O)CCOc1ccc(C(C)(C)C)cc1)c1c(N)n(Cc2ccccc2)c(=O)[nH]c1=O | -6.04%
29 | O=C(N/N=C/c1cn(-c2ccccc2)nc1-c1cccs1)c1ccc(Cl)cc1 | 7.81%
30 | c1ccc(CCNc2ncnc3c2cnn3-c2ccccc2)cc1 | -1.21%
31 | Nc1nc(-c2cccc(F)c2)cs1 | -0.58%
32 | c1ccc(NNC2=NCCCCC2)cc1 | -2.54%
33 | Cc1ccc(CN2CCN(Cc3ccc(-n4cccn4)cc3C)CC2CCO)cc1 (stereo not given) | -3.02%
34 | C/C(=N\N(Cc1ccccc1)c1ccccc1)c1ccncc1 | 4.7%
35 | O=C(NCc1ccc2c(c1)OCO2)c1c(O)nc2sccn2c1=O | 1.96%
36 | CCOC(=O)C1CCN(C(=O)c2ccc3c(c2)NC(=O)/C(=C/c2ccccc2)S3)CC1 | -14.7%
37 | O=C(CCN1C(=O)/C(=C/c2ccccc2Cl)SC1=S)N1CCCC1 | 0.83%
38 | Clc1ccc(-c2ccc(C=Nc3ccc(N4CCOCC4)cc3)o2)c(Cl)c1 | -3.46%
39 | O=C(C[n+]1ccccc1)NNc1ccccc1 | -6.73%
40 | O=C(c1ccccc1)c1c[nH]c(C(=O)NNc2ccccc2)c1 | -7.38%
41 | O=C(CSc1nc(Nc2ccccc2)nc(N2CCOCC2)n1)Nc1cc(Cl)ccc1O | 2.45%
42 | CCOC(=O)c1cn[nH]c1N | -1.01%
43 | O=C(NNc1ccc([N+](=O)[O-])cc1)c1ccco1 | -3.37%
44 | CC(C)Oc1ccc(NC(=O)Oc2ccccc2)cc1 | -21.4%

Row | Compound | inhibition
45 | COC(=O)C(NC(=O)c1ccc(OC)cc1)(Nc1ncc(S(=O)(=O)c2ccc([N+](=O)[O-])cc2)s1)C(F)(F)F (stereo not given) | -3.98%
46 | N#C/C(=C1\CCCN1)c1nc(-c2ccccc2)cs1 | 0.87%
47 | COC(=O)c1ccc(N/N=C/c2cc([N+](=O)[O-])cc(OC)c2O)cc1 | 3.48%
48 | O=C(c1ccco1)N1CCN(C(=O)C2CC(c3ccc(Cl)c(Cl)c3)=NO2)CC1 (stereo not given) | 12.1%
49 | CCCSC1=C(C#N)C(c2ccc(Cl)cc2Cl)CC(=O)N1 (stereo not given) | -8.3%
50 | COc1ccc(S(=O)(=O)N(C)CC(=O)NCCCn2ccnc2)cc1Cl | -6.65%
51 | CC1CCC/C(=N\NC(=S)Nc2ccccc2)C1 (stereo not given) | 0.12%
52 | Cc1nn(-c2ccccc2)c(Cl)c1/C=N/NC(=O)c1ccc(CNc2ccccc2)o1 | -3.39%
53 | Cc1cc(/C=C(/C#N)c2cccc(F)c2)c(C)n1-c1cccnc1 | 1.53%
54 | COc1ccc2[nH]c(=O)c(CNc3cccc(C)c3)cc2c1 | 2.12%
55 | CCOC(=O)c1ccc(NC(=O)CSc2ccc(-c3cccnc3)nn2)cc1 | -3%
56 | CC1(C)CN(c2ccccc2)N(C(=O)c2ccc(C#N)cc2)C1=O | 2.97%
57 | C(=N\N1CCN(C2c3ccccc3-c3ccccc32)CC1)/c1ccccn1 | -1.89%
58 | CC(=O)c1ccc2c(c1)C1C(Cl)C(Sc3ccccc3[N+](=O)[O-])CC1C(c1ccccc1)N2 (stereo not given) | 3.73%
59 | Cc1cn(-c2ccc(Br)cc2)[nH]c1=O | -5.24%
60 | Nc1cnccc1C(=O)O | -4.85%
61 | CC(NC(=O)c1ccccc1Br)C1CC2CCC1C2 (stereo not given) | -1.35%
62 | O=C(NC1CCCCC1)C1CC(=O)N(c2cccc([N+](=O)[O-])c2)C1 (stereo not given) | -25.3%
63 | Nn1c(SCc2ccccc2)nc2ccccc21 | -6.86%
64 | COc1ccc(-c2oc3ncnc(NCCCN4CCOCC4)c3c2-c2ccc(OC)cc2)cc1 | 13.5%
65 | O=c1[nH][nH]cc1C=Nc1ccc(Oc2ccccc2)cc1 | -7.44%
66 | COc1ccc(NC(=O)C2C3C=CC(O3)C2C(=O)NCc2cccnc2)cc1 (stereo not given) | 4.36%

Row | Compound | inhibition
67 | CC1CN(C(=S)SCC(=O)c2ccc([N+](=O)[O-])cc2)CC(C)O1 (stereo not given) | 11.2%
68 | N#CC(c1cccc(Cl)c1)c1ccc2c(C(F)(F)F)cc(C(F)(F)F)nc2n1 (stereo not given) | -3.14%
69 | CCc1n[nH]c(=S)n1/N=C/c1ccc(-c2ccc(Br)cc2)o1 | 0.41%
70 | CCCCOC(=O)c1ccc(NC(=S)NC(=O)c2c(Br)c(C)nn2C)cc1 | -2.35%
71 | CCn1c(SCC(=O)N(C)CCC#N)nc2cc(S(=O)(=O)N3CCOCC3)ccc21 | 6.82%
72 | COC(=O)C1=C(C)NC(=O)/C1=C\c1cc(C)n(-c2cccc(C)c2)c1C | -2.49%
73 | O=C(c1ccc(C#Cc2ccccc2)o1)N1CCN(c2ccccn2)CC1 | 0.6%
74 | O=C(O)Cc1cnc[nH]1 | -6.39%
75 | Cc1cc(/C=C/C(=O)O)c(C)n1-c1ccc(Cl)cc1 | -10.7%
76 | O=C(CCN1C(=O)C2C3C=CC(C3)C2C1=O)Oc1ccc2ccccc2c1 (stereo not given) | 2.23%
77 | Cc1cc(C2=NNC(=NC3CCCCC3)SC2)c(C)n1-c1c(C)n(C)n(-c2ccccc2)c1=O | -2.3%
78 | COC(=O)c1cccc(OC(N)=O)c1 | -19.5%
79 | CCOc1ccc(-n2c(O)c(/C=N/Nc3nnc(C)c(=O)[nH]3)c3ccccc3c2=O)cc1 | 2.23%
80 | CN(C)S(=O)(=O)c1cccc(NC(=O)CCc2nc3sc4c(c3c(=O)[nH]2)CCCC4)c1 | -3.1%
81 | COc1cccc(NC(=O)Nc2nc(SC(C)(C)C)ns2)c1 | 11.6%
82 | Nc1ccc(-c2nc3ccc(-c4nc5ccccc5o4)cc3[nH]2)cc1 | 13.2%
83 | CC(C)(C)c1nc(SCC(=O)Nc2nc3c(s2)CCCC3)c2ccccc2n1 | -2.53%
84 | O=C(Nc1cc(Oc2ccccc2)cc([N+](=O)[O-])c1)C12CC3CC(C1)CC(n1cnc(Cl)n1)(C3)C2 | 15.2%
85 | C/C(=N\NC(=O)c1cc2c(s1)CCC(C)C2)c1ccncc1 (stereo not given) | 4.95%
86 | CCC1(c2ccccc2)NC(=O)N(CC(=O)Nc2ccc(S(=O)(=O)NC3=NCCCCC3)cc2)C1=O (stereo not given) | -1.06%
87 | Nc1cc(C(=O)OCC(=O)NNC(=O)c2cccs2)ccc1Cl | 4.43%
88 | CSc1ccc(CNC(=O)C2Cc3cc(S(=O)(=O)N4CCCCC4)ccc3N2C(C)=O)cc1 (stereo not given) | 6.47%

Row | Compound | inhibition
89 | Nc1ncc2[nH]cnc2n1 | 1.24%
90 | O=C(COc1cc(O)c2c(=O)c3ccccc3oc2c1)OCc1ccccc1 | 2.32%
91 | CCCc1ccc(OCc2ccccc2)c2c(=O)cc(C(=O)OCC)oc12 | 2.09%
92 | Cc1ccc(NC(=O)C2CCN(S(=O)(=O)c3ccc4c(c3)NC(=O)C(C)S4)CC2)c(Cl)c1 (stereo not given) | -2.4%
93 | O=C(c1cc([N+](=O)[O-])ccc1N1CCOCC1)N1CCN(S(=O)(=O)c2cc(Cl)ccc2Cl)CC1 | 0.57%
94 | COc1ccc2c(C)nc(Nc3nc(C)c(C)c(=O)[nH]3)nc2c1 | -52.9%
95 | COc1ccc(N/C=C/c2nc(SC)nnc2C)cc1 | -3.67%
96 | COc1ccc(Oc2ccc(N/C=C/C(=O)C(C)(C)C)cc2)cc1 | -1.41%
97 | CCCOc1ccc(C(=O)c2nc3c(n2O)CCCCC3)cc1 | 6.51%
98 | CCCc1ncc(CN2CCCC(C(=O)Nc3ccc(-c4cccc(OC)c4)cc3)C2)cn1 (stereo not given) | 2.45%
99 | N/C(=N\OC(=O)CCC1CCCC1)c1cccc([N+](=O)[O-])c1 | -9.85%
100 | Cc1ccccc1C(=O)Nc1ccc(N(C)C)c2ccccc12 | 5.34%
101 | O=C(N/N=C/c1ccc(Br)s1)c1cccs1 | -0.24%
102 | CCn1nnc(-c2ccc(N)cc2)n1 | -13.6%
103 | COc1ccc(C(C(O)C(=O)c2c[nH]c3ccccc23)N2CCN(c3ccc(OC)cc3)CC2)cc1 (stereo not given) | 3.98%
104 | COc1ccc(N2CN=C3SCC(=O)N3C2)cc1 | -4.24%
105 | CCOc1ccc(NC(=S)NC23CN4CN(CN(C4)C2)C3)cc1 | 19.1%
106 | CCOC(=O)c1ccc(OC(=O)CCCCCN=C(N)N)cc1 | -8.62%
107 | COc1ccccc1C(=O)NC(=Nc1nc2ccccc2o1)NC(=O)c1ccccc1OC | 8.05%
108 | O=C(CN1CCN(c2ccc(F)cc2)CC1)N1CCC(Cc2ccccc2)CC1 | -6.61%
109 | CC(=Nc1ccc(C)c(C)c1)C1=C(O)CSC1=O | -2.11%
110 | CCOc1ccc(S(=O)(=O)N2CCN(C(=O)c3cc4c(s3)CCCC4)CC2)cc1 | -0.19%
